Screens (PubChem)
NS1 function inh: influenza NS1 inhibition. Potency, µM (titrated, usually from 46.1 µM). hit rate 0.4% among 270,000. AID 2326; calls by dose curve; further: actives are rising curves; nearly all actives have a fitted effect of over 50% in size
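Recovery from NS1-induced slow growth read by OD600 in budding yeast switched to galactose assay medium (pH 6.0, -URA) at 1:100 dilution. Compound 23 nl per well; the matching strain lacking NS1 serves as control.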
Pf growth 96h: P. falciparum growth inhibition at 96 hours. P. falciparum luciferase reporter growth, 96 h. Potency, µM (highest dose often 28.7 µM), most hits filed as inhibitors. hit rate 6.9% among 320,000
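Two-generation exposure (96 h) targets delayed-death phenotype. Reporter parasites carrying integrated firefly luciferase, in red cells at 2% hematocrit and 0.05% parasitemia final, kept at 37 C, 5% CO2; luminescence loss indicates inhibition.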
Shiga inhibitor: inhibitors of Shiga toxin in Vero cells | hit rate 9.2% among 290,000 | Vero cells, Shiga toxin protein synthesis inhibition reporter | inhibition, % at 38.7 µM | AID 2315; in the data active means inhibition mostly above about 28%, no sharp cut-off; inactive means mostly below about 43%
Cycloheximide cs: affects cycloheximide protein synthesis inhibition readout, counter-screen. cell reporter, cycloheximide protein synthesis inhibition counterscreen. max response, %. hit rate 12% among 300,000. AID 2314; in the data active means max response mostly above about 13%, no sharp cut-off; inactive means mostly below about 14%; further: read at 38.3 µM for the half of the compounds with a filed dose
Pf growth 48h: P. falciparum growth inhibition at 48 hours (one generation). P. falciparum luciferase growth in erythrocytes, 48 h. Potency, µM (doses to about 28.7 µM), hits mostly inhibitors. hit rate 5.9% among 310,000. AID 504832
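Here the parasites carry a stable luciferase gene and grow inside erythrocytes in Albumax-based RPMI medium with compound for one erythrocytic cycle. Activity is scored as loss of luminescent signal.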
Large screens that a line does not name were inactive. Hits are enriched below; roughly 21% of the tested compounds scored in any of these assays. Unless noted, the call rests on the fitted dose curve; in most records, active means well fitted inhibition curve with a large enough effect; inconclusive means small, poorly fitted or top-dose-only effect, or another doubt; inactive means no such curve, though single readings can be large or run the other way.

O=C(NCc1ccc(F)cc1)N1CCN(C(=O)c2ccccc2)CC1	none (no result: NS1 function inh, Shiga inhibitor, Cycloheximide cs)
COc1ccc(C(c2nnnn2Cc2ccccc2)N2CCN(c3ccccc3)CC2)cc1 (stereo unspecified)	Pf growth 96h 13µM, Pf growth 48h inconclusive
O=C(NC(C(=O)N/N=C/c1ccccc1)c1n[nH]c(=O)c2ccccc12)c1ccccc1 (stereo unspecified)	Pf growth 48h inconclusive
CNC(=S)/N=C/NOCc1c(Cl)cccc1Cl	Pf growth 96h inconclusive, Pf growth 48h inconclusive (no result: NS1 function inh)
COc1cccc(NC(=O)c2ccccc2-c2ccccc2C(=O)O)c1	none (no result: Shiga inhibitor)
C=CCNC(=O)NC(=O)COC(=O)/C(C#N)=C/c1ccc(OC)cc1	none (no result: NS1 function inh)
COc1ccccc1C(=O)Nc1ccccn1	Pf growth 96h inconclusive, Shiga inhibitor 60, Cycloheximide cs 36
c1ccc(C2CC(c3cccs3)n3nnnc3N2)cc1 (stereo unspecified)	Pf growth 48h inconclusive
CCc1ccc(NC(=O)CSCc2ccc(C(=O)O)cc2)cc1	none
Cc1nc2c(cnn2-c2ccccc2Cl)c(=O)n1-c1ccc(C(C)C)cc1	Pf growth 96h 2.6µM (no result: Pf growth 48h)
CCOC(=O)c1ccc(NC(=S)NC(=O)C2CCCC2)cc1	Cycloheximide cs 26.8, Pf growth 48h inconclusive
CCC(=O)Nc1nnc(/C=C/c2ccccc2)s1	Shiga inhibitor 49, Cycloheximide cs 44
O=C(NCc1ccc2c(c1)OCO2)Nc1cccc(Cl)c1	Shiga inhibitor 57.5, Cycloheximide cs 41.0
CC(C)Cc1nnc(NC(=O)c2ccc([N+](=O)[O-])cc2)s1	Cycloheximide cs 17
COc1cc2oc(=O)cc(-c3ccc(-c4ccc(F)c(Cl)c4)cc3)c2c(OC)c1OC	none (no result: NS1 function inh, Pf growth 96h, Pf growth 48h)
O=C1C2CC=CCC2C(=O)N1c1ccc(OCC(O)Cn2nnc3ccccc32)cc1 (stereo unspecified)	Pf growth 96h 15µM (no result: Pf growth 48h)
COc1ccccc1N1C(=O)C2C(C(=O)c3ccccc3)=NN(c3ccccc3OC)C2C1=O (stereo unspecified)	none
CN(C)c1ccc(C(=O)N=c2sccn2C)cc1[N+](=O)[O-]	Shiga inhibitor 41.8, Cycloheximide cs 18.0
NC(=O)c1cc2ccc(O)cc2oc1=NCc1ccccc1	Cycloheximide cs 15.7
COc1cc(O)c2c(=O)cc(-c3ccccc3)oc2c1	Cycloheximide cs 11
CCOC(=O)/C(=N\Nc1ccccc1)c1csc(Nc2ccc(C)cc2)n1	Pf growth 96h inconclusive (no result: Pf growth 48h)
O=C(CCc1nnc(COc2ccccc2)o1)NCc1ccccc1	Pf growth 96h inconclusive
Cc1sc2nc(CSc3nc4ccccc4s3)[nH]c(=O)c2c1C	Cycloheximide cs 21 (no result: NS1 function inh)
COc1ccc(N(CC(=O)NCc2ccc(Cl)cc2)S(=O)(=O)c2ccccc2[N+](=O)[O-])c(OC)c1	NS1 function inh inconclusive, Pf growth 48h 8.28µM
Cc1cnc(NC(=O)Nc2ccc(Cl)cc2)s1	Shiga inhibitor 152.6, Cycloheximide cs 56.6 (no result: NS1 function inh)
Cc1ccccc1CNC(=O)C1CCC(=O)N(Cc2cccc(F)c2)C1 (stereo unspecified)	Pf growth 96h inconclusive
CCCN(CC#CC(O)(c1ccccc1)c1cccnc1)CCC (stereo unspecified)	none
CCc1nnc(NC(=O)CSc2nnc(CSc3nc(C)cc(C)n3)n2CC)s1	none (no result: Pf growth 96h, Shiga inhibitor, Cycloheximide cs, Pf growth 48h)
Cc1nc(C)c(C(=O)N/N=C/c2c[nH]c3ccccc23)s1	none (no result: Pf growth 96h)
COc1ccc(NC(=O)COc2coc(CN3CCc4ccccc4C3)cc2=O)cc1	Pf growth 96h 13.1µM (no result: NS1 function inh, Shiga inhibitor, Cycloheximide cs)
CCOc1c(Br)cc(/C=N\NC(=O)c2ccccc2)cc1OC	Pf growth 96h 8.28µM, Shiga inhibitor active, Cycloheximide cs 32.0, Pf growth 48h 5.22µM
Cn1c(=O)c2c(nc(CN3CCN(C(=O)c4ccco4)CC3)n2Cc2ccccc2)n(C)c1=O	Pf growth 96h inconclusive, Pf growth 48h 10µM
COc1ccc(S(=O)(=O)NCc2nc3nc(C)cc(C)n3n2)cc1OC	Pf growth 96h 5.2µM
CCC(=O)OCC(=O)Nc1cc([N+](=O)[O-])ccc1OC	none (no result: NS1 function inh)
CCOc1ccc(-c2csc(NC(=O)c3ccco3)n2)cc1	Pf growth 96h 10µM, Cycloheximide cs 39
O=C1N2c3ccccc3CCc3cccc(c32)C1(O)C(F)(F)F (stereo unspecified)	none
CC1CCN(C(=O)COC(=O)CCCN2C(=O)c3cccc4cccc(c34)C2=O)CC1	Pf growth 96h inconclusive
COc1ccccc1N1CCN(C2CCCN(C(=O)c3ccccn3)C2)CC1 (stereo unspecified)	Pf growth 96h inconclusive
